Where a name gives a salt, the structure may show the parent alone.

The test system of the experiment is FB. The experiment in a line: Euclidean distance of Cell Painting phenotypic profile (signed KS, 77 features) to DMSO centroid (dimensionless distance); 5 or 10 uM (library dependent); higher = stronger phenotypic change vs DMSO (phenoactivity). The following applies: 48 h. Summed up:
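Harmony extracted 77 features from 20X confocal images (9 fields/well) of stained cells, scoring each as a signed Kolmogorov-Smirnov statistic against same-plate vehicle wells. The cells, five cancer lines and a healthy fibroblast line, had received library compounds for 48 h at 10 or 5 uM depending on library, with 0.1% DMSO final. Phenoactivity is the Euclidean distance from each plate-position-corrected, correlation-weighted, top-dose replicate-averaged profile to the median vehicle profile.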
`Cc1cc(Nc2nc(N[C@@H](C)c3ccc(F)cc3)c(C#N)cc2F)n[nH]1`: the Euclidean distance turned out to be 2.42.
As for `CC1(C)S[C@@H]2[C@H](NC(=O)[C@H](N)c3ccc(O)cc3)C(=O)N2[C@H]1C(=O)O` [Amoxicillin Sodium], the Euclidean distance is 1.06.
For `CONC(=O)Nc1ccc(-c2sc3c(c2CN(C)C)c(=O)n(-c2ccc(OC)nn2)c(=O)n3Cc2c(F)cccc2F)cc1` [Relugolix], the Euclidean distance is 1.4.
In the case of `CCCCCCCCN=C(N)NC(N)=NCc1ccc(Cl)c(Cl)c1` [Olanexidine Hydrochloride semihydrate] it was 6.15; in that of `N[C@@H](CC(=O)O)C(=O)O` [L-aspartic Acid], 0.809.
Take `O=C(c1ccc(F)c(F)c1Nc1ccc(I)cc1F)N1CC(O)([C@@H]2CCCCN2)C1` [Cobimetinib (GDC-0973. RG7420)]: the Euclidean distance was found to be 4.08.
Turning to `CN(C)CCN1C(=O)c2cccc3cc(N)cc(c23)C1=O` [Amonafide], the Euclidean distance stood at 3.29.
With `Nc1nc(NC2CC2)c2ncn([C@H]3C=C[C@@H](CO)C3)c2n1` [Abacavir sulfate] the figure was 1.19; with `CC(C)(C)NCC(O)c1ccc(O)c(CO)c1` (centres undefined) [Salbutamol Sulfate], 0.735.
Consider `CCOc1cc(N)c([N+](=O)[O-])cc1C(=O)NC1CCN(CC2CC=CCC2)CC1` (centres undefined) [Cinitapride Hydrogen Tartrate], for which the Euclidean distance turned out to be 1.21.
As for `CN1CCC(=C2c3ccccc3CCc3cccnc32)CC1` [Azatadine dimaleate], the Euclidean distance came out at 1.05.
`O=C1c2ccc(Nc3ccc(F)cc3F)cc2CCc2ccc(OC[C@H](O)CO)cc21` [Skepinone-L] registered an Euclidean distance of 2.05.
With `CCc1nc(C(N)=O)c(Nc2ccc(N3CCC(N4CCN(C)CC4)CC3)c(OC)c2)nc1NC1CCOCC1` [Gilteritinib (ASP2215)] the figure was 3.66; with `O=C(O)c1cc(=O)c2ccccc2o1` [Chromocarb], 1.04; with `CCCCCCCCCCCCCCCCCCOCC(O)CO` (centres undefined) [Batyl alcohol], 1.18.
With `CC(C)c1nc(CN(C)C(=O)N[C@H](C(=O)N[C@@H](Cc2ccccc2)C[C@H](O)[C@H](Cc2ccccc2)NC(=O)OCc2cncs2)C(C)C)cs1` [Ritonavir] the figure was 1.35; with `CSc1nc2cc(Cl)c(Oc3cccc(Cl)c3Cl)cc2[nH]1` [Triclabendazole], 1.07.
`CCNC(=O)[C@@H]1CCCN1C(=O)[C@H](CCCNC(=N)N)NC(=O)[C@H](CC(C)C)NC(=O)[C@@H](CC(C)C)NC(=O)[C@H](Cc1ccc(O)cc1)NC(=O)[C@H](CO)NC(=O)[C@H](Cc1c[nH]c2ccccc12)NC(=O)[C@H](Cc1c[nH]cn1)NC(=O)[C@@H]1CCC(=O)N1` [Leuprolide Acetate]: the Euclidean distance came to 0.659.
In the case of `CC(=O)Oc1ccc(C(c2ccc(OC(C)=O)cc2)c2ccccn2)cc1` [Bisacodyl] it was 3.08.
The compound `O=C(CCc1ccc(O)cc1)c1c(O)cc(O)cc1O` [Phloretin] showed an Euclidean distance of 1.13.
With `CC1(C)S[C@@H]2[C@H](NC(=O)[C@H](N)c3ccccc3)C(=O)N2[C@H]1C(=O)O` [Ampicillin Trihydrate] the figure was 0.762.
Compound `OC(CCN1CCCC1)(c1ccccc1)C1CCCCC1` (centres undefined) [Procyclidine HCl] came in with an Euclidean distance of 1.87.
Compound `CCN1C(=O)NC(c2ccccc2)C1=O` (centres undefined) [Ethotoin] registered an Euclidean distance of 0.863.
In the case of `NCCCCCNCC12CC3CC(CC(C3)C1)C2` [IEM 1754 dihydrobroMide], the Euclidean distance is 0.973.
`CCN(CC)CC(=O)Nc1c(C)cccc1C` [Lidocaine hydrochloride] came in with an Euclidean distance of 0.862.
In turn, `O=C1c2c(O)cccc2Cc2cccc(O)c21` [Dithranol] had an Euclidean distance of 2.24.
In the case of `Cc1ccc(/C(=C\CN2CCCC2)c2cccc(/C=C/C(=O)O)n2)cc1` [Acrivastine] it was 0.976.
In the case of `C=C(C)[C@@H]1CC[C@]2(CO)CC[C@]3(C)[C@H](CC[C@@H]4[C@@]5(C)CC[C@H](O)C(C)(C)[C@@H]5CC[C@]43C)[C@@H]12` [Betulin] it was 1.2.
With `COc1ccc2[nH]cc(CCNC(C)=O)c2c1` [Melatonin] the figure was 0.749; with `CO/N=C(\C(=O)N[C@@H]1C(=O)N2C(C(=O)OCOC(=O)C(C)(C)C)=C(/C=C\c3scnc3C)CS[C@H]12)c1csc(N)n1` [Cefditoren Pivoxil], 1.03.
For `N=C(N)c1ccc(N=NNc2ccc(C(=N)N)cc2)cc1` [Diminazene Aceturate], the Euclidean distance worked out at 0.72.
The compound `CN[C@H](CC(C)C)C(=O)N[C@H]1C(=O)N[C@@H](CC(N)=O)C(=O)N[C@H]2C(=O)N[C@H]3C(=O)N[C@H](C(=O)N[C@H](C(=O)O)c4cc(O)cc(O)c4-c4cc3ccc4O)[C@H](O)c3ccc(c(Cl)c3)Oc3cc2cc(c3O[C@@H]2O[C@H](CO)[C@@H](O)[C@H](O)[C@H]2O[C@H]2C[C@](C)(N)[C@H](O)[C@H](C)O2)Oc2ccc(cc2Cl)[C@H]1O` [Vancomycin HCl] showed an Euclidean distance of 0.465.
With `CC(C)c1c(C(=O)Nc2ccccc2)c(-c2ccccc2)c(-c2ccc(F)cc2)n1CC[C@@H](O)C[C@@H](O)CC(=O)O` [atorvastatin] the figure was 3.29; with `C[C@@H]1CC(=O)NN=C1c1ccc(NN=C(C#N)C#N)cc1` [Levosimendan], 1.44; with `CCN1CCCC1CNC(=O)c1cc(S(=O)(=O)CC)c(N)cc1OC` (centres undefined) [Amisulpride], 1.07.
Regarding `NS(=O)(=O)NCCNc1nonc1/C(=N/O)Nc1ccc(F)c(Br)c1`, the Euclidean distance worked out at 1.35.
In the case of `CCCCOCCOCCOCc1cc2c(cc1CCC)OCO2` [Piperonyl butoxide] it was 0.892; in that of `CCN(CC)CCNC(=O)c1ccc(N)cc1` [Procainamide HCl], 0.787; in that of `CN1[C@@H]2CC[C@H]1C[C@@H](OC(c1ccccc1)c1ccccc1)C2` [Benztropine mesylate], 1.56.

(Values after the supplement of paper PMC10127200.)
